Laboratory results taken from PubChem BioAssay (EPA / NIEHS).
Calls of active or inactive are those of the source. Rule for the calls: active = hit-call score of the fitted dose curve at least 0.9, where 1 is the maximum; inactive = score below 0.9.

The compounds below were run on Monocyte Chemoattractant Protein-1 (MCP1), CCL2 (gene 6347) (assay: BSK_IMphg_MCP1: BioMAP Diversity Plus: IMphg Assay for Monocyte Chemoattractant Protein-1 (MCP1) Biomarker Activity (AID 2284253)). Conditions: primary human endothelial cells with macrophages.
Experimental: BSK_IMphg is a cell-based, multiplexed-readout assay that uses venular endothelial cells and macrophages, a human vascular primary cell, with measurements taken at 24 hours after chemical dosing in a microplate: 96-well plate.BSK_IMphg_MCP1 is an assay component measured in the BSK_IMphg assay. It measures MCP-1 antibody related to regulation of gene expression using ELISA technology.Data from the assay component BSK_IMphg_MCP1 was analyzed at the endpoint, BSK_IMphg_MCP1, in the positive analysis fitting direction relative to DMSO as the negative control and baseline of activity. Using a type of binding reporter, gain or loss-of-signal activity can be used to understand protein changes. To generalize the intended target to other relatable targets, this assay endpoint is annotated to the 'cytokine' intended target family, where the subfamily is 'chemotactic factor'.
The levels of cell surface (or secreted, indicated by the prefix "s") biomarker endpoints were measured by ELISA. Overt cytotoxicity to cells in confluent adherent cultures (all systems other than the BT system) was assessed by measuring total protein levels using sulforhodamine B (SRB) staining in parallel cultures at the time of biomarker measurements, indicated as SRB endpoints. For proliferation assays for adherent cell types, individual cell types are cultured at sub-confluence and relative cell numbers quantified by SRB staining at time points optimized for each system (48 h: 3C and CASM3C systems; 72 h: BT and HDF3CGF systems; 96 h: SAg system). SRB was performed by staining cells with 0.1% SRB after fixation with 10% TCA and reading wells at 560 nm.Viability and proliferation of PBMC (T cells) was quantified by Alamar Blue reduction for the SAg and BT systems. For PBMC viability (referred to as PBMC Cytotoxicity within the assay endpoint names), cells were plated (75,000/well in a 96-well plate) and then chemical samples added for 1 h before addition of activators, SEB and TSST-1 (20 ng/mL final concentration each). Cells were incubated for 90 h. Then, Alamar Blue (20 uL/well) (Invitrogen, Cat DAL1100) was added for 6 h, and the plates were read with a fluorescence microplate reader at 546/580 nm (excitation/emission). For PBMC proliferation, cells were plated and activated as above but incubated for only 16 h prior to addition of Alamar Blue. Plates were read after 6 h.

Question: Which outcome does the source give for `FC(F)C(F)(F)COCC1CO1` (stereo not given) here?
Answer: inactive

Question: For `O=C(Cl)C(F)(F)C(F)(F)C(F)(F)C(=O)Cl`, which outcome is on record?
Answer: inactive

Question: For `O=S(=O)(O)CCC(F)(F)C(F)(F)C(F)(F)C(F)(F)C(F)(F)C(F)(F)F`, which outcome is on record?
Answer: inactive

Question: How did the outcome turn out when `OCCC(F)(F)C(F)(F)C(F)(F)C(F)(F)F` was run?
Answer: inactive

Question: For `FC(F)(F)C(F)(F)C(F)(F)C(F)(F)C(F)(F)C(F)(F)I`, which outcome is on record?
Answer: inactive

Question: Which outcome does the source give for `NCC(F)(F)C(F)(F)C(F)(F)C(F)(F)F` here?
Answer: inactive

Question: Which outcome does the source give for `C[Si](C)(C)C(F)(F)C(F)(F)C(F)(F)F` here?
Answer: inactive

Question: `OC(O)(C(F)C(O)(O)C(F)(F)F)C(F)(F)F` was tested. Which outcome did it give?
Answer: inactive

Question: For `FC(F)=C(F)C(F)(F)C(F)(F)C(F)(F)C(F)(F)C(F)(F)C(F)(F)F`, which outcome is on record?
Answer: inactive

Question: How did the outcome turn out when `FC(F)(F)COC(OCC(F)(F)F)OCC(F)(F)F` was run?
Answer: inactive
